Most compounds without a hit are left out; they make up all but 2.7% or so of the library.
INS-1E GSIS act = GLuc luminescence reporter in INS-1E cells, primary screen for activators of glucose-dependent secretion of insulin; INS-1E GLuc reporter insulin secretion, 2-3 h; hit rate 0.61% among 370,000; activation, % at 16.6 µM;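 active = lowest replicate activation of at least 40%, so every replicate reaches that level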
F508del corr = F508del CFTR correction, initial screen, CFBE line, single point; CFBE cells, YFP halide quenching; stimulated with forskolin plus potentiator P3; % fluorescence drop versus neutral controls; activity (quench increase), % at 7.58 µM; hit rate 0.36% among 350,000;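 active = mean added fluorescence quench of at least 8% versus neutral control, with both replicates also reaching 8%; inconclusive = only one of the mean or replicate conditions met; inactive = mean below 8% and not both replicates reaching 8%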;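 note: cells transiently co-express mutant CFTR-F508del with the halide-sensitive YFP; corrector assay measuring rescue of mutant channel to the surface after 24 h compound exposure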
HIV Env fusion = inhibitors of HIV-1 Env-driven cell-cell fusion, primary screen, HeLa-JRFL effector, CEM21 target cells, luciferase. hit rate 1.1% among 360,000. inhibition, % at 12.3 µM;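 active = mean replicate inhibition score of at least 50 and every replicate individually at or above 50; inconclusive = only one of the two criteria met; inactive = mean below 50 and not all replicates reaching 50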
PAX8 inh HTS = inhibitors of PAX8-driven TPO luciferase reporter, primary screen, RMG-I cells, single concentration; SteadyGlo, 24 h; AID 652154, 2013; inhibition, % at 12.6 µM; hit rate 1.2% among 360,000;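 active = mean replicate inhibition at least 60% with every replicate also reaching 60%; inconclusive = only one of the two criteria is met; inactive = mean below 60% and not all replicates reaching 60%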;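 note: luciferase light reporting Pax8 driven TPO promoter activity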
PGC1a acetyl inh = inhibitors of PGC1a acetylation signal, primary screen, cell-based, U2OS, AlphaScreen, inhibitor mode; AlphaScreen anti-acetyl-lysine; with virally co-expressed GCN5 acetyltransferase; inhibition, % at 15.6 µM; hit rate 0.17% among 350,000; AID 651687, 2012;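 active = every replicate shows inhibition of at least 40%; inconclusive = mean inhibition at least 40% but some replicate below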
EWS-Fli inh = EWS/Fli-driven NR0B1 reporter inhibitors, primary screen, A673 cells, NR0B1 luciferase, luminescence, MLPCN library; viability-normalised; hit rate 0.67% among 350,000; inhibition, % at 12.6 µM;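 active = mean inhibition of at least 50% after viability correction, with every replicate also passing that limit; inconclusive = mean reaches 50% but only one of two replicates passes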;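 note: firefly luciferase signal divided by Alamar Blue viability fluorescence both relative to DMSO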
DNA binder FP = DNA binders by acridine orange displacement, dose response, counter-screen for EWS/Fli inhibitor project, biochemical, fluorescence polarization, cherry-pick | AC35, µM (highest dose often 68 µM) | salmon sperm DNA acridine orange fluorescence polarization | shares compounds with EWS-Fli inh | hit rate 2% among 640;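 active = fitted curve reaches a 35% signal fall AC35 below twice the sample's top valid tested dose, actives reach about 48 µM in these data; inactive = the rest, including activity in the rising direction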;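 note: lower polarization ratio signals compound binding to DNA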
Hits are given with their value; . = inactive; ? = inconclusive; / = no result shown; ! = not confirmed by another sample.

SMILES	INS-1E GSIS act	F508del corr	HIV Env fusion	PAX8 inh HTS	PGC1a acetyl inh	EWS-Fli inh	DNA binder FP
C[C@H](CO)N1C[C@H](C)[C@H](CN(C)CC2CCCCC2)Oc2ccc(NC(=O)Nc3cccc4ccccc34)cc2C1=O	.	.	/	/	.	62	.
O=C(Nc1ccccc1)N1CCCCN2[C@@H](CO)[C@@H](c3ccc(C#Cc4ccccn4)cc3)[C@@H]2C1	.	.	/	.	.	.	/
Cc1noc(C)c1S(=O)(=O)Nc1ccc2c(c1)C(=O)N([C@@H](C)CO)C[C@@H](C)[C@@H](CN(C)C(=O)Nc1ccc(C(F)(F)F)cc1)O2	.	.	.	/	.	.	/
COc1cccc(S(=O)(=O)N2CC3(CN(C(=O)Nc4ccc(F)cc4)[C@@H](CO)c4[nH]c5cc(OC)ccc5c43)C2)c1	.	.	/	/	.	.	/
Cc1cc(Br)ccc1N=C1C(=O)Nc2ccccc21	.	.	.	.	.	55.1	.
C[C@@H]1CN([C@@H](C)CO)C(=O)c2cccc(NC(=O)C3CCCCC3)c2O[C@@H]1CN(C)Cc1ccccc1	.	.	/	/	.	.	/
O=C(Nc1nc(-c2ccc(F)c(F)c2)cs1)c1ccc(OCC2CCCO2)cc1 (stereo unspecified)	.	/	.	.	/	73.9	.
O=c1[nH]c(=O)n([C@H]2C[C@H](O)[C@@H](CO)O2)cc1C(F)(F)F	.	.	.	.	.	57	.
O=C(CCCN1C(=O)S/C(=C\c2ccccc2)C1=O)NNC(=O)c1ccccc1O	.	.	71.2	.	.	73.7	.
CCCN1C(=O)/C(=C/c2nc3ccccc3c(=O)[nH]2)c2ccccc21	.	/	.	.	/	84	.
N#C[C@H]1[C@H](c2ccc(-c3ccccc3F)cc2)[C@@H](CO)N1C(=O)Cc1ccccc1	.	.	.	?	.	62	.
C=C(C(=O)c1ccccc1)C(C(=C)C(=O)c1ccccc1)c1ccc(OC)cc1	/	.	.	117	.	78	.
Cc1noc(C)c1NC(=O)N(C)C[C@@H]1Oc2cc(C#CCN(C)C)ccc2S(=O)(=O)N([C@@H](C)CO)C[C@H]1C	.	.	.	/	.	.	/
C[C@@H]1CN([C@@H](C)CO)C(=O)c2cccc(NS(=O)(=O)c3ccc(F)cc3)c2O[C@@H]1CN(C)Cc1ccc(C(=O)Nc2ccccc2N)cc1	.	.	.	/	.	55.3	.
C[C@H]1CN([C@@H](C)CO)C(=O)c2cc(NS(=O)(=O)c3cccs3)ccc2O[C@H]1CN(C)Cc1ccc(C(=O)Nc2ccccc2N)cc1	.	.	/	.	.	.	/
COc1ccc(CN2CC3(CCN(C(=O)C4CCC4)CC3)c3c(n(C)c4cc(OC)ccc34)[C@@H]2CO)cc1	.	/	/	/	/	/	/
COc1ccc(/C=C/C(=O)c2ccc(C(=O)/C=C/c3ccc(OC)c(OC)c3)cc2)cc1OC	.	.	.	.	.	62	.
CCOc1cc(N2CCC(O)CC2)ccc1Nc1ncc2c(n1)N(C)c1ccccc1C(=O)N2C	.	.	.	.	/	54.7	.
COc1ccccc1-c1ccc([C@H]2[C@@H](CO)N3CCCCN(C(=O)c4ccncc4)C[C@H]23)cc1	.	.	/	.	.	.	/
CCCNC(=O)N1CC2(CN(C(=O)CCC)C2)c2c(n(C)c3cc(OC)ccc23)[C@H]1CO	.	/	/	/	/	/	/
O=C(Cn1c(C(F)(F)F)nc2ccccc21)c1ccccc1	.	.	/	/	.	.	/
COc1ccc(C(=O)CSc2ccc(-c3ccccc3)nn2)cc1	.	/	.	.	.	/	/
COc1ccc(C(CCNCc2ccc(OC(C)C)cc2)C(C)C)cc1 (stereo unspecified)	.	.	.	.	.	70	.
COc1ccccc1CNC(=O)C[C@@H]1CC[C@@H]2[C@H](COC[C@@H](O)CN2C(=O)Nc2ccc(F)cc2)O1	.	.	.	.	.	.	/
CCC(=O)N(C)C[C@H]1Oc2cc(C#CCC3CCCC3)ccc2S(=O)(=O)N([C@H](C)CO)C[C@@H]1C	.	.	.	.	.	.	/
SMILES	INS-1E GSIS act	F508del corr	HIV Env fusion	PAX8 inh HTS	PGC1a acetyl inh	EWS-Fli inh	DNA binder FP
CC(C)[C@H]1C(=O)N[C@H](c2ccccc2)CC=CC[C@@H](C)Oc2ccccc2C(=O)N1C (mixture of isomers)	.	/	/	/	/	/	/
COc1cc(-c2cnc3c(NC=O)cc(-c4cccc(NC(C)=O)c4)cn23)cc(OC)c1OC	/	/	.	105.1	.	62.1	.
Cc1ccccc1NC(=O)C(=Cc1ccc(C(=O)O)cc1)C(=O)Nc1ccccc1C	.	.	.	109.2	.	54.2	.
Cc1ccc2c(=O)n3c(nc2c1)C(Cc1ccc(O)cc1)NC(=O)c1cc2ccccc2cc1-3 (stereo unspecified)	.	.	.	.	.	53	.
C[C@@H]1CN([C@@H](C)CO)C(=O)c2cc(NC(=O)Nc3ccc(C(F)(F)F)cc3)ccc2O[C@@H](C)CCCCO[C@@H]1CN(C)C(=O)CCCN(C)C	.	.	.	.	.	.	/
CCOc1ccccc1CNC(=O)c1ccc(Sc2ccc(Cl)cc2)c(NC(C)=O)c1	.	/	.	.	.	79.9	.
C[C@@H]1CN([C@H](C)CO)C(=O)c2cccc(NC(=O)c3ccncc3)c2O[C@@H]1CN(C)S(=O)(=O)c1cccs1	.	.	/	/	.	.	/
C[C@@H]1CN([C@H](C)CO)C(=O)c2cc(NC(=O)c3ccccc3)ccc2O[C@@H](C)CCCCO[C@H]1CN(C)C(=O)Nc1cccc2ccccc12	.	.	?	.	.	69	.
COc1ccc(S(=O)(=O)N(C)C[C@@H]2OCCCC[C@H](C)Oc3ccc(N(C)C)cc3C(=O)N([C@@H](C)CO)C[C@@H]2C)cc1	.	.	.	.	.	.	/
O=S(=O)(N[C@H]1CC[C@H](CCn2cc(-c3ccc(F)cc3)nn2)O[C@H]1CO)c1ccccc1F	.	.	.	.	.	.	/
COc1ccc(-n2c(COc3ccccc3)nnc2SCc2ccc(C#N)cc2)cc1	/	/	.	/	.	/	/
C[C@H]1CCCCO[C@H](CN(C)Cc2ccc(C(F)(F)F)cc2)[C@@H](C)CN([C@@H](C)CO)C(=O)c2cc(NC(=O)Nc3ccccc3)ccc2O1	.	.	.	.	.	65	.
